# Legend:
# Assay in all cases: DAPPL (digital affinity profiling via proximity ligation, sequencing); 10 mM Tris-HCl pH 7.5, 50 mM NaCl, 1 mM DTT, 4% glycerol, room temperature, 30 min; GST-TFs on glutathione beads, 16-mer random dsDNA library, 0.1% formaldehyde crosslink after washing; high values mean tight binding
# [1] = target: T1, FEV (Homo sapiens, UniProt Q99581 1-238); conditions: protein: recombinant; tags: N-terminal GST; dsDNA, one strand shown
# T1 sequence: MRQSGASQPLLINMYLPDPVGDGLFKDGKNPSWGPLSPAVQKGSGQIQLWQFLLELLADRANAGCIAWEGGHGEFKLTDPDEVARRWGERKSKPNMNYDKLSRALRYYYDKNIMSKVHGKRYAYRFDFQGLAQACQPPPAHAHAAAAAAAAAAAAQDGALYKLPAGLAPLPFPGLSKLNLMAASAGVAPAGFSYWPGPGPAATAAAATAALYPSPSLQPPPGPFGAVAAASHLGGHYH
# Summary of the method: (§1)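 A tag-only sample was pooled with DNA-barcoded human transcription factors that had been expressed in yeast as GST fusions and captured on glutathione beads. The pools were incubated for 30 min at room temperature with 200 nmole of a random double-stranded 16-mer DNA library in Tris/NaCl/DTT/glycerol buffer, then washed, crosslinked with 0.1% formaldehyde, proximity-ligated (BsaI/T4 ligase, 1 h, 37 °C), PCR-amplified and sequenced on an Illumina NextSeq500. Binding signal is each hexamer's read frequency for a factor divided by its frequency for the tag-only sample.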
# [2] = target: ETV5 (Homo sapiens, UniProt P41161 1-510); conditions: protein: recombinant; tags: N-terminal GST; dsDNA, one strand shown
# ETV5, sequence (P41161 whole entry): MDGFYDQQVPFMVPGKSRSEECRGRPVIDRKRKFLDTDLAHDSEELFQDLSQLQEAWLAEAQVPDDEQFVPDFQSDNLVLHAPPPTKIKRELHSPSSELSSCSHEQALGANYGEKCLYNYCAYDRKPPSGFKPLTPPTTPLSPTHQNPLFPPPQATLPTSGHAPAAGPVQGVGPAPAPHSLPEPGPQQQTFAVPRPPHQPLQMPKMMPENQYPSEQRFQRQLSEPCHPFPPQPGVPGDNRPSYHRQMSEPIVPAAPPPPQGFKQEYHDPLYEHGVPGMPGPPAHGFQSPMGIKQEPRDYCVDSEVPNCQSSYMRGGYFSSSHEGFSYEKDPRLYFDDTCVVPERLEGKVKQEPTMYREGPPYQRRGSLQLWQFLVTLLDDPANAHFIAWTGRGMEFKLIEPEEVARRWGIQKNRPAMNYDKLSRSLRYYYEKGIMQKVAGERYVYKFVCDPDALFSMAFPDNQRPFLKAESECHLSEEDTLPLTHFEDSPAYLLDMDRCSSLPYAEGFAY
# Summary of the method: as §1
# [3] = target: HSF1 (Homo sapiens, UniProt Q00613 1-529); conditions: protein: recombinant; tags: N-terminal GST; chain copies: 3; dsDNA, one strand shown
# HSF1, sequence (Q00613 whole entry): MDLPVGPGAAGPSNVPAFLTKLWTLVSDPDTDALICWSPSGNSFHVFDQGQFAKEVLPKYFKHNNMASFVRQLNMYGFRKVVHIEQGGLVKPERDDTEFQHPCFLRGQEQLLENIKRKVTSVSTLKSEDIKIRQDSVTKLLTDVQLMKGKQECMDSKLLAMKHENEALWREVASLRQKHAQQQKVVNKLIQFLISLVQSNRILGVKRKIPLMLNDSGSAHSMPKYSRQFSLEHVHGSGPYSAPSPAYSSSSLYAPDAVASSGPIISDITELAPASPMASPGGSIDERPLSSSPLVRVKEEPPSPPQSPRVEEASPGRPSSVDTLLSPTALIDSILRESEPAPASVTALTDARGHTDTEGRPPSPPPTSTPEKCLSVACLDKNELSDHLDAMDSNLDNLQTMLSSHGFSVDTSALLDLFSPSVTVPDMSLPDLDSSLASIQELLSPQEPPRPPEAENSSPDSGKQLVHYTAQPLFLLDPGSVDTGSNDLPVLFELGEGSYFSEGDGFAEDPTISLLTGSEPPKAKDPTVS
# Summary of the method: as §1
# [4] = target: T2, SPIC (Homo sapiens, UniProt Q8N5J4 1-248); conditions: protein: recombinant; tags: N-terminal GST; dsDNA, one strand shown
# T2 sequence: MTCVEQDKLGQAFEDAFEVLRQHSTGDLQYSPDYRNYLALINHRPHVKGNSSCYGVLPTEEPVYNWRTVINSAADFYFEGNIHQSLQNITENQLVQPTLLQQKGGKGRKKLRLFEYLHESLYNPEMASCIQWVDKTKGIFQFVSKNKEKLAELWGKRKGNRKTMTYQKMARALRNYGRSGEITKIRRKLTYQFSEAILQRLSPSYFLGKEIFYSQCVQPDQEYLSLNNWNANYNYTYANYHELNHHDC
# Summary of the method: as §1
# [5] = target: ELF4 (Homo sapiens, UniProt Q99607 1-663); conditions: protein: recombinant; tags: N-terminal GST; dsDNA, one strand shown
# ELF4, sequence (Q99607 whole entry): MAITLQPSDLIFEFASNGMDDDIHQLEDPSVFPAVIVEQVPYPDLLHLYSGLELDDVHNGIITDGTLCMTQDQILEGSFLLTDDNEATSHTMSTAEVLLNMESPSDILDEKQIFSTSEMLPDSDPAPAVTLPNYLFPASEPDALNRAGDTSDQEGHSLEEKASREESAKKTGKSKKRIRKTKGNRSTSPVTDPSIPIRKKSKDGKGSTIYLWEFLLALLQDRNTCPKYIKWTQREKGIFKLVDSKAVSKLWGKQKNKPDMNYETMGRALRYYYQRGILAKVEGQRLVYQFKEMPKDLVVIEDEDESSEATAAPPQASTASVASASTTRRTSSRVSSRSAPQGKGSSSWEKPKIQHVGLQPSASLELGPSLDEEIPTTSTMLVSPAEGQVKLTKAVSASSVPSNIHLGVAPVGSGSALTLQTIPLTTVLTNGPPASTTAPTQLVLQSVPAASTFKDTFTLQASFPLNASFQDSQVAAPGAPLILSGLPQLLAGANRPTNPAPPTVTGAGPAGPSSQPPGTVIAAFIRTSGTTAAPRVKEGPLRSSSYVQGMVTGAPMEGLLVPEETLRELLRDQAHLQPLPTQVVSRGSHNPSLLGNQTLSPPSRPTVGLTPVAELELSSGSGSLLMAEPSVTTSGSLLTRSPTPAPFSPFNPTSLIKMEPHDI
# Summary of the method: as §1
# [6] = target: T3, ELK4 (Homo sapiens, UniProt P28324-2 1-405); conditions: protein: recombinant; tags: N-terminal GST; dsDNA, one strand shown
# T3 sequence: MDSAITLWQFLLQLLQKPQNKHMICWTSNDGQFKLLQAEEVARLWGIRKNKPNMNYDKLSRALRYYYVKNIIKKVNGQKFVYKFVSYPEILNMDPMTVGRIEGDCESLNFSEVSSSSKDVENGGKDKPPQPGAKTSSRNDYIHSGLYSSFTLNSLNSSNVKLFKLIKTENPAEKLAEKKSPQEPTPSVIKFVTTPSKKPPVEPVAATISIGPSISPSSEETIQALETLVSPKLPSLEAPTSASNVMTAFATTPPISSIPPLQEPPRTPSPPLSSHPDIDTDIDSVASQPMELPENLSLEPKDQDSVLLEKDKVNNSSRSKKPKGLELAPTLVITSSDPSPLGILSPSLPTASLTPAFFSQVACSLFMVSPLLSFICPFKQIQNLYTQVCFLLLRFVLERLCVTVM
# Summary of the method: as §1
# [7] = target: T4, ETV2 (Homo sapiens, UniProt O00321 1-342); conditions: protein: recombinant; tags: N-terminal GST; dsDNA, one strand shown
# T4 sequence: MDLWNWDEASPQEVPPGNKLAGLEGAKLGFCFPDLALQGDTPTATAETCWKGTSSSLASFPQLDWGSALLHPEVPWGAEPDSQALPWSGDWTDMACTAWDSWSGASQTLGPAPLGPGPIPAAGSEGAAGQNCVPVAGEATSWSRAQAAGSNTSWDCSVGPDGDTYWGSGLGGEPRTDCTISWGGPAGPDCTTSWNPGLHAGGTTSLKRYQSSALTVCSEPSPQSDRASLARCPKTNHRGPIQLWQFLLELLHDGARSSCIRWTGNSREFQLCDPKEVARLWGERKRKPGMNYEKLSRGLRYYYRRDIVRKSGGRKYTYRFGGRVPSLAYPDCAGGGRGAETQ
# Summary of the method: as §1
# [8] = target: T5, ELF3 (Homo sapiens, UniProt P78545 1-371); conditions: protein: recombinant; tags: N-terminal GST; dsDNA, one strand shown
# T5 sequence: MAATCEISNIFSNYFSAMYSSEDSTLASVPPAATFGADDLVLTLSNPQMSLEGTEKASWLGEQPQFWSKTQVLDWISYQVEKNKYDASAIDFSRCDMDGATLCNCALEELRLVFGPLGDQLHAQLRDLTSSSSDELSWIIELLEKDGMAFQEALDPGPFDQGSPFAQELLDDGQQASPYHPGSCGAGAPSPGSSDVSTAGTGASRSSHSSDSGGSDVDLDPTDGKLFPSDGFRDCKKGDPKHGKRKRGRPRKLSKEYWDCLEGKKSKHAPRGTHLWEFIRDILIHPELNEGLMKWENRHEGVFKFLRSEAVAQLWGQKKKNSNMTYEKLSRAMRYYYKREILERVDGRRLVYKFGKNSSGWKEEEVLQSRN
# Summary of the method: as §1
# [9] = target: CRX (Homo sapiens, UniProt O43186 1-299); conditions: protein: recombinant; tags: N-terminal GST; dsDNA, one strand shown
# CRX, sequence (O43186 whole entry): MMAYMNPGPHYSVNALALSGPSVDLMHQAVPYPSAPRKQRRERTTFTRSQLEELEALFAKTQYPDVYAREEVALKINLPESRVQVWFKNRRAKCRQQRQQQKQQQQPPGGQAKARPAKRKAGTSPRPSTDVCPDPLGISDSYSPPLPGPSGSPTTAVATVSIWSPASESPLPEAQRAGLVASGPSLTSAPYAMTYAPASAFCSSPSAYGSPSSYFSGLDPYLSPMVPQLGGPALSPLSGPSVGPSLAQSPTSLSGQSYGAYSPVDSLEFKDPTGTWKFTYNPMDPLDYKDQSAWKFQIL
# Summary of the method: as §1
# [10] = target: ETV1 (Homo sapiens, UniProt P50549 1-477); conditions: protein: recombinant; tags: N-terminal GST; dsDNA, one strand shown
# ETV1, sequence (P50549 whole entry): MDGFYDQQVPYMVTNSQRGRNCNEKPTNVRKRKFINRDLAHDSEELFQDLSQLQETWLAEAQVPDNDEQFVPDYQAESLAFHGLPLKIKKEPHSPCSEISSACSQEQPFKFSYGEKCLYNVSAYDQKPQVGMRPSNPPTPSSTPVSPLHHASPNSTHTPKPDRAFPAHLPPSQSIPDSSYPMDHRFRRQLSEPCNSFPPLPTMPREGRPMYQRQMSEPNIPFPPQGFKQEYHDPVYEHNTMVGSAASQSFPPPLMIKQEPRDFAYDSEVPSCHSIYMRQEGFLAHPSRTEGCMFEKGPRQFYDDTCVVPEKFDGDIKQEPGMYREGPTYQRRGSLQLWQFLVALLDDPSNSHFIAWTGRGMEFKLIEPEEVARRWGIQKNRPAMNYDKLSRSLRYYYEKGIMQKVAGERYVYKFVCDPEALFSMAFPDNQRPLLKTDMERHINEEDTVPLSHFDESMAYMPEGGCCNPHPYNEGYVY
# Summary of the method: as §1
# [11] = target: T6, ERF (Homo sapiens, UniProt P50548 1-548); conditions: protein: recombinant; tags: N-terminal GST; dsDNA, one strand shown
# T6 sequence: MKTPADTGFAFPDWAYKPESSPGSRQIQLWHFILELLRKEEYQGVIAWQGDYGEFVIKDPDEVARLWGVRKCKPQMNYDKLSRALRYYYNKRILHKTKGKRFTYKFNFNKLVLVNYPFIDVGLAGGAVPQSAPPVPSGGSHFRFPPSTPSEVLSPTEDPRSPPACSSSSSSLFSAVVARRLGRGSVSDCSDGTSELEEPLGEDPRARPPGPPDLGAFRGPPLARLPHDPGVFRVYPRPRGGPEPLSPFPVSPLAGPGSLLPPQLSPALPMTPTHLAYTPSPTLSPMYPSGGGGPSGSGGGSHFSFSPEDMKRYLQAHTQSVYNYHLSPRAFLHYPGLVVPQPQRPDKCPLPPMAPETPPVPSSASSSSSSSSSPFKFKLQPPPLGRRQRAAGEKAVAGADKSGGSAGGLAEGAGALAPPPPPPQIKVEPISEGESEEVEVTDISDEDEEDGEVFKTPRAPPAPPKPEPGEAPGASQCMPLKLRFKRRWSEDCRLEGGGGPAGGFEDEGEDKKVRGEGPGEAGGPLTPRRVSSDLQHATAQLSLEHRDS
# Summary of the method: as §1
# [12] = target: T7, ETV3L (Homo sapiens, UniProt Q6ZN32 1-361); conditions: protein: recombinant; tags: N-terminal GST; dsDNA, one strand shown
# T7 sequence: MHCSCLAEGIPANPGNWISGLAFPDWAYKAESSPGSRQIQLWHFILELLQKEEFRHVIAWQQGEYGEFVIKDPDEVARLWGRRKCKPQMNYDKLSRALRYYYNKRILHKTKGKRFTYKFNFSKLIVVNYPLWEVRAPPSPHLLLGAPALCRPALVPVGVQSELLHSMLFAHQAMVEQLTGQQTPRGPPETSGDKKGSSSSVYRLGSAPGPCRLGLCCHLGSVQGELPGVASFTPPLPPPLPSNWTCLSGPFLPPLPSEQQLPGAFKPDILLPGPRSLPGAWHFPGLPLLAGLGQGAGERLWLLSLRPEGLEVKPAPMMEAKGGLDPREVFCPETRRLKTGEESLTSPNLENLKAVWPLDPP
# Summary of the method: as §1
# [13] = target: T8, ETS2 (Homo sapiens, UniProt P15036 1-469); conditions: protein: recombinant; tags: N-terminal GST; dsDNA, one strand shown
# T8 sequence: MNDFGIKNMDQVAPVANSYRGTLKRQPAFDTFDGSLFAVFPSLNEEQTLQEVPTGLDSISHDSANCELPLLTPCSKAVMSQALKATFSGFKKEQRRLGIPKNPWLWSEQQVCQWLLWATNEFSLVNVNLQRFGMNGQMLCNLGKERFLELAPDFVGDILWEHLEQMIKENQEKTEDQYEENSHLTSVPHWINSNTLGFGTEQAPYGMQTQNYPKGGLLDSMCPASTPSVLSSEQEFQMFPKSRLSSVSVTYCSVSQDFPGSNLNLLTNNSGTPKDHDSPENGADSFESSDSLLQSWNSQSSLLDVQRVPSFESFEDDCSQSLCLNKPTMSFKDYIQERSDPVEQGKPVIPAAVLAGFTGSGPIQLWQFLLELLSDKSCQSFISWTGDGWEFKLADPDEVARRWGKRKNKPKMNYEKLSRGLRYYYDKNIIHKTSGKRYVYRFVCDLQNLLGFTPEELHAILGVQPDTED
# Summary of the method: as §1
# [14] = target: T9, SPDEF (Homo sapiens, UniProt O95238 1-335); conditions: protein: recombinant; tags: N-terminal GST; dsDNA, one strand shown
# T9 sequence: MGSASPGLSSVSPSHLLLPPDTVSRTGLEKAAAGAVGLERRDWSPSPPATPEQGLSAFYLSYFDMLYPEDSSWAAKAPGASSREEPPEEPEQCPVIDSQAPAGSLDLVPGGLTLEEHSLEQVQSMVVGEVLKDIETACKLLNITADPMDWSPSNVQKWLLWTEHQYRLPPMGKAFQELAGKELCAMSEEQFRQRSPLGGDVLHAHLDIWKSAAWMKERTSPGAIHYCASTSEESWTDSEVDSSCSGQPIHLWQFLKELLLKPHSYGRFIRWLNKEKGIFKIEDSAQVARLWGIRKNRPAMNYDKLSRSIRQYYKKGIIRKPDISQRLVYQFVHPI
# Summary of the method: as §1
# [15] = target: T10, ETV7 (Homo sapiens, UniProt Q9Y603 1-341); conditions: protein: recombinant; tags: N-terminal GST; dsDNA, one strand shown
# T10 sequence: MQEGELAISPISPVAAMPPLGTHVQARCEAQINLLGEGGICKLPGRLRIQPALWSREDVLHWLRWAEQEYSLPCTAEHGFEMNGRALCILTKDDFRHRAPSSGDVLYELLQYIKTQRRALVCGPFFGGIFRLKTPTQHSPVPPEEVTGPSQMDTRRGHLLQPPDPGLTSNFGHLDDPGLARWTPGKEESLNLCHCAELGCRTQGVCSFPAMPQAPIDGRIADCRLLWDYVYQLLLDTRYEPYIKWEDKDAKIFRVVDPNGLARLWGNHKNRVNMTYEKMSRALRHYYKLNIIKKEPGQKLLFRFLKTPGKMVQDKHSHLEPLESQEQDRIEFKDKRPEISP
# Summary of the method: as §1
# [16] = target: T11, ELF5 (Homo sapiens, UniProt Q9UKW6-2 1-255); conditions: protein: recombinant; tags: N-terminal GST; dsDNA, one strand shown
# T11 sequence: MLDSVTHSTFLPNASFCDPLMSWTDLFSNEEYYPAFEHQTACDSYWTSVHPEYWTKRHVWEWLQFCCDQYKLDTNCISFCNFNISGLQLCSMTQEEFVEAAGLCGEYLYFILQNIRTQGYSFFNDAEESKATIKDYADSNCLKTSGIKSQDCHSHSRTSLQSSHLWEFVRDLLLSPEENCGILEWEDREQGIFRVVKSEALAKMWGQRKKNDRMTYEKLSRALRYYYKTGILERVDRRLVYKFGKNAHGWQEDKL
# Summary of the method: as §1
# [17] = target: T12, ETV3 (Homo sapiens, UniProt P41162-2 1-143); conditions: protein: recombinant; tags: N-terminal GST; dsDNA, one strand shown
# T12 sequence: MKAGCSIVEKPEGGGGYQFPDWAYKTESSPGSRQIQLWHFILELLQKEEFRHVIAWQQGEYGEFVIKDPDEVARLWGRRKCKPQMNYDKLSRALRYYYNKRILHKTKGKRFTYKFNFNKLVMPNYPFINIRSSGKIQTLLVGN
# Summary of the method: as §1
# [18] = target: ETV6 (Homo sapiens, UniProt P41212 1-452); conditions: protein: recombinant; tags: N-terminal GST; dsDNA, one strand shown
# ETV6, sequence (P41212 whole entry): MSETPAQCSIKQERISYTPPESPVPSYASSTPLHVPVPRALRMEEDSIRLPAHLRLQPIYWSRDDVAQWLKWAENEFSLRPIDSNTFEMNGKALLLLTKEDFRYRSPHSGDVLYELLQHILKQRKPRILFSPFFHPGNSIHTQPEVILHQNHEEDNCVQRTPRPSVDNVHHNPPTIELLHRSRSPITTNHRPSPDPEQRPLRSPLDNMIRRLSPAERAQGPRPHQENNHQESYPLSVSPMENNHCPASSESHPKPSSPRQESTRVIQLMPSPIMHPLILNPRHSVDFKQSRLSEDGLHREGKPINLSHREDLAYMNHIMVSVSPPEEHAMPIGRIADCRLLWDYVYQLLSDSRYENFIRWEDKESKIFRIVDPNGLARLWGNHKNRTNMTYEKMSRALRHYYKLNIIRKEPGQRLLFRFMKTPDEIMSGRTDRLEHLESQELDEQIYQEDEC
# Summary of the method: as §1
sequence,measurement,setting,value
ACCTAT,binding signal,[1],"1.15 fold enrichment (6-mer frequency, TF over GST control)"
same,binding signal,[2],"1.14 fold enrichment (6-mer frequency, TF over GST control)"
same,binding signal,[3],"1.05 fold enrichment (6-mer frequency, TF over GST control)"
same,binding signal,[4],"1.11 fold enrichment (6-mer frequency, TF over GST control)"
same,binding signal,[5],"1.24 fold enrichment (6-mer frequency, TF over GST control)"
same,binding signal,[6],"1.13 fold enrichment (6-mer frequency, TF over GST control)"
same,binding signal,[7],"1.28 fold enrichment (6-mer frequency, TF over GST control)"
same,binding signal,[8],"1.24 fold enrichment (6-mer frequency, TF over GST control)"
same,binding signal,[9],"1.09 fold enrichment (6-mer frequency, TF over GST control)"
same,binding signal,[10],"1.21 fold enrichment (6-mer frequency, TF over GST control)"
same,binding signal,[11],"1.26 fold enrichment (6-mer frequency, TF over GST control)"
same,binding signal,[12],"1.16 fold enrichment (6-mer frequency, TF over GST control)"
same,binding signal,[13],"1.2 fold enrichment (6-mer frequency, TF over GST control)"
same,binding signal,[14],"1.25 fold enrichment (6-mer frequency, TF over GST control)"
same,binding signal,[15],"1.25 fold enrichment (6-mer frequency, TF over GST control)"
same,binding signal,[16],"1.11 fold enrichment (6-mer frequency, TF over GST control)"
same,binding signal,[17],"1.17 fold enrichment (6-mer frequency, TF over GST control)"
same,binding signal,[18],"1.16 fold enrichment (6-mer frequency, TF over GST control)"

# — publication PMC7862700, “An all-to-all approach to the identification of sequence-specific readers for epigenetic DNA modifications on cytosine”
